Over roughly 33,000 sequences, “e-score” has its median near -0.053; the highest 2% begin near 0.38. This is one part of a sample in which the highest values are shown more often than they occur.

In the assay the target is T1, SIX1 homeodomain (reference allele) (human, UniProt Q15475 108-198).
T1 sequence: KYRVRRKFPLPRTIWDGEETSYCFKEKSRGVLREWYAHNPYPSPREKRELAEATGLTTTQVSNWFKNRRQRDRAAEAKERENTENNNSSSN
Briefly: universal protein binding microarray; Universal all-10-mer PBM (8x60K, AMADID 030236), 300 nM GST-tagged protein, Alexa Fluor 488 anti-GST; buffer, salt, pH and temperature not stated (as in Berger); high values mean tight binding. Conditions: protein: ivt; tags: N-terminal GST; dsDNA, one strand shown. A digest of the protocol:
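GST-tagged homeodomains were made by in vitro transcription/translation and quantified by anti-GST western blot against a recombinant GST standard curve. They were applied in duplicate at 300 nM final concentration to universal 'all 10-mer' protein binding microarrays (8×60K format). Binding was quantified as 8-mer E-scores with the Universal PBM Analysis Suite.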
Take AATACCCC: the binding signal turned out to be 0.4268 ± 0.000757 E-score.
With ATCCGATG the figure was 0.253 ± 0.0575 E-score; with TAGGATGA, 0.199 ± 0.0352 E-score.
With ATCCAACA the figure was 0.293 ± 0.0336 E-score.
With ACAATACG the figure was 0.25 ± 0.0363 E-score; with ATCCAGTA, 0.242 ± 0.0094 E-score.
Turning to CAGTATAC, the binding signal is 0.295 ± 0.0256 E-score.
For GGTATGAA the value was 0.224 ± 0.00641 E-score; for AGGATAAA, 0.16 ± 0.041 E-score.
For CTTCGATC the value was 0.152 ± 0.112 E-score.
With GATTATCC the figure was 0.329 ± 0.00414 E-score.
ATTGGGGG: the binding signal was 0.152 ± 0.0367 E-score.
With AGGTATTG the figure was 0.29 ± 0.0429 E-score; with AGTGATCA, 0.313 ± 0.0131 E-score; with GATAGCGA, 0.251 ± 0.00148 E-score.
For ATATGTAG the value was 0.151 ± 0.0301 E-score.
For CATGGATA the value was 0.3 ± 0.00508 E-score.
With GGATACCC, the binding signal was 0.484 ± 0.00911 E-score.
For ATCGCTGG the value was 0.23 ± 0.00422 E-score; for GATAGTTA, 0.153 ± 0.035 E-score.
With AGGGGGAT the figure was 0.376 ± 0.0175 E-score; with GTATCGAA, 0.43 ± 0.00911 E-score.
For AGATACTA the value was 0.316 ± 0.0687 E-score; for CACTGAGA, 0.188 ± 0.00306 E-score; for ATGAGACC, 0.295 ± 0.00298 E-score.
CCGACCCA: the binding signal turned out to be 0.155 ± 0.0833 E-score.
On to ATACCCTG, for which the binding signal worked out at 0.439 ± 0.0103 E-score.
With CGGCGATC the figure was 0.302 ± 0.0621 E-score.
On to AGATACGG, for which the binding signal is 0.401 ± 0.00895 E-score.
For AATATCGG the value was 0.312 ± 0.0183 E-score; for ACCTATCC, 0.262 ± 0.0365 E-score; for ATACATTG, 0.218 ± 0.012 E-score.
For ACGATATA the value was 0.296 ± 0.0641 E-score; for ATCCAGCA, 0.198 ± 0.0454 E-score.
As for CCCTCATC, the binding signal came out at 0.176 ± 0.0843 E-score.
For AGTTGGTG the value was 0.191 ± 0.00358 E-score; for GAATCCGA, 0.188 ± 0.0166 E-score.
CGCGATCC: the binding signal came out at 0.391 ± 0.0245 E-score.
CATTAATA: the binding signal was determined as 0.154 ± 0.0188 E-score.
With AACCGTAT the figure was 0.275 ± 0.0195 E-score.
For AGGTGTCC, the binding signal worked out at 0.274 ± 0.042 E-score.
With GGTATCAC the figure was 0.497 E-score; with CCCGATCA, 0.347 ± 0.0408 E-score; with GGATCTAA, 0.285 ± 0.00708 E-score.
With TACCCCAA the figure was 0.174 ± 0.0539 E-score; with ACATACCC, 0.194 ± 0.0165 E-score; with ATAGTATG, 0.258 ± 0.00892 E-score.
CTATCGGA: the binding signal worked out at 0.289 ± 0.00216 E-score.
Take CATCCGGC: the binding signal was found to be 0.226 ± 0.0528 E-score.
With GCGTATTA the figure was 0.161 ± 0.0688 E-score; with ACACCTTC, 0.219 ± 0.032 E-score.
For ATACCTGC the value was 0.342 ± 0.0303 E-score; for CATATTAC, 0.219 ± 0.0138 E-score; for GAGCCATA, 0.183 ± 0.0105 E-score.
For CTATGATC the value was 0.302 ± 0.0116 E-score; for AATCCGAC, 0.189 ± 0.00791 E-score.
Consider ATCCGCTA, for which the binding signal stood at 0.243 ± 0.0351 E-score.
For CGTATTGA the value was 0.23 ± 0.0207 E-score; for CCGTCTAC, 0.171 ± 0.0578 E-score; for ACGACACC, 0.432 ± 0.024 E-score.
Take AACCTATC: the binding signal stood at 0.246 ± 0.0031 E-score.
ATACTTTG: the binding signal worked out at 0.253 ± 0.096 E-score.
With GTATCCAA the figure was 0.421 ± 0.0174 E-score; with TCATCGGA, 0.176 ± 0.0293 E-score.
With CGGGATCA the figure was 0.417 ± 0.0124 E-score; with CGATAATA, 0.328 ± 0.0401 E-score; with GTGTATTA, 0.271 ± 0.032 E-score.
With ATCCTTTC the figure was 0.212 ± 0.0474 E-score.
As to ATACCCAA, the binding signal was 0.401 ± 0.0166 E-score.
With AACTGATA the figure was 0.409 ± 0.0324 E-score; with GCTATCGA, 0.253 ± 0.0112 E-score; with CACGATAG, 0.245 ± 0.0038 E-score.
For CCCCGCCA the value was 0.161 ± 0.0538 E-score; for ATACACCA, 0.389 ± 0.0166 E-score; for CAACGATC, 0.277 ± 0.0168 E-score.
For GGGGATAC the value was 0.44 ± 0.0287 E-score; for ATCCTCAC, 0.234 ± 0.0503 E-score; for CTGGTATC, 0.45 ± 0.00737 E-score.
ACGTATAA: the binding signal turned out to be 0.268 ± 0.0722 E-score.
With ACGTATCC the figure was 0.377 ± 0.0283 E-score; with CGGATCAG, 0.443 ± 0.0116 E-score; with ATCCGAGC, 0.24 ± 0.00809 E-score.
For ATGTGGTA the value was 0.151 ± 0.00476 E-score.
With CTACTGTA the figure was 0.165 ± 0.0781 E-score.
As for TGGGATAA, the binding signal came to 0.176 ± 0.0405 E-score.
For GATCGCGA the value was 0.3375 ± 0.00196 E-score; for GGTCATGA, 0.169 ± 0.033 E-score.
Consider TATCTCAA, for which the binding signal turned out to be 0.329 ± 0.0572 E-score.

Values taken from article PMC10668032, “Altered binding affinity of SIX1-Q177R correlates with enhanced WNT5A and WNT pathway effector expression in Wilms tumor”.
